Results from PubChem BioAssay (EPA / NIEHS).
“And” between values parts separate entries of the source, which are not always exact repeats. Equal values may be shown once. More than one record can exist for a structure, and the calls need not agree. The source made the active and inactive calls. Rule for the calls: active = hit-call score of the fitted dose curve at least 0.9, where 1 is the maximum; inactive = score below 0.9.

read-out: Interleukin-10 (IL10), IL10 (gene 3586); assay: BSK_IMphg_IL10: BioMAP Diversity Plus: IMphg Assay for Interleukin-10 (IL10) Biomarker Activity (AID 2284294); settings: primary human endothelial cells with macrophages
Procedure: BSK_IMphg is a cell-based, multiplexed-readout assay that uses venular endothelial cells and macrophages, a human vascular primary cell, with measurements taken at 24 hours after chemical dosing in a microplate: 96-well plate.BSK_IMphg_IL10 is an assay component measured in the BSK_IMphg assay. It measures IL-10 antibody related to regulation of gene expression using ELISA technology.Data from the assay component BSK_IMphg_IL10 was analyzed at the endpoint, BSK_IMphg_IL10, in the positive analysis fitting direction relative to DMSO as the negative control and baseline of activity. Using a type of binding reporter, gain or loss-of-signal activity can be used to understand protein changes. To generalize the intended target to other relatable targets, this assay endpoint is annotated to the 'cytokine' intended target family, where the subfamily is 'interleukins'.
The levels of cell surface (or secreted, indicated by the prefix "s") biomarker endpoints were measured by ELISA. Overt cytotoxicity to cells in confluent adherent cultures (all systems other than the BT system) was assessed by measuring total protein levels using sulforhodamine B (SRB) staining in parallel cultures at the time of biomarker measurements, indicated as SRB endpoints. For proliferation assays for adherent cell types, individual cell types are cultured at sub-confluence and relative cell numbers quantified by SRB staining at time points optimized for each system (48 h: 3C and CASM3C systems; 72 h: BT and HDF3CGF systems; 96 h: SAg system). SRB was performed by staining cells with 0.1% SRB after fixation with 10% TCA and reading wells at 560 nm.Viability and proliferation of PBMC (T cells) was quantified by Alamar Blue reduction for the SAg and BT systems. For PBMC viability (referred to as PBMC Cytotoxicity within the assay endpoint names), cells were plated (75,000/well in a 96-well plate) and then chemical samples added for 1 h before addition of activators, SEB and TSST-1 (20 ng/mL final concentration each). Cells were incubated for 90 h. Then, Alamar Blue (20 uL/well) (Invitrogen, Cat DAL1100) was added for 6 h, and the plates were read with a fluorescence microplate reader at 546/580 nm (excitation/emission). For PBMC proliferation, cells were plated and activated as above but incubated for only 16 h prior to addition of Alamar Blue. Plates were read after 6 h.

| SMILES | AC50 | outcome |
| --- | --- | --- |
| O=C(O)CCC(F)(F)C(F)(F)C(F)(F)C(F)(F)C(F)(F)C(F)(F)C(F)(F)F | 3.33 µM (active) | – |
| O=C(O)C(F)(F)C(F)(F)C(F)(F)OC(F)(C(F)(F)F)C(F)(F)F | – | inactive |
| C=CC(=O)OCCC(F)(F)C(F)(F)C(F)(F)C(F)(F)F | – | inactive |
| NC(O)(C(F)(F)F)C(F)(F)F | – | inactive |
| OCC(O)CC(F)(F)C(F)(F)C(F)(F)C(F)(F)F (stereo not given) | – | inactive |
| FC(F)(F)C(F)(F)C(F)(F)C(F)(F)C(F)(F)C(F)(F)C(F)(F)CCI | – | inactive |
| CN(C(=O)C(F)(F)C(F)(F)C(F)(F)F)[Si](C)(C)C | – | inactive |
| O=C(O)C(F)(F)OC(F)(F)C(F)(F)OC(F)(F)C(F)(F)OC(F)(F)F | – | inactive |
| O=C(Cl)C(F)(F)C(F)(F)C(F)(F)C(F)(F)C(F)(F)C(F)(F)C(F)(F)F | – | inactive |
| OCC(F)(F)C(F)(F)C(F)(F)CO | – | inactive |
| COC(F)(C(F)F)C(F)(F)F (stereo not given) | – | inactive |
| O=S(=O)(Cl)C(F)(F)C(F)(F)C(F)(F)C(F)(F)C(F)(F)C(F)(F)C(F)(F)C(F)(F)F | 54.1 µM (active) | inactive |
| O=S(=O)(O)CCC(F)(F)C(F)(F)C(F)(F)C(F)(F)C(F)(F)C(F)(F)C(F)(F)C(F)(F)F | 30 µM (active) | – |
| O=C(Cl)C(F)(F)C(F)(F)C(F)(F)C(F)(F)C(F)(F)C(F)(F)F | 7.98 µM (active) and 7.26 µM (active) | inactive |
| C[Si](Cl)(Cl)CCC(F)(F)C(F)(F)C(F)(F)C(F)(F)C(F)(F)C(F)(F)F | – | inactive |
| NCC(F)(F)C(F)(F)C(F)(F)C(F)(F)C(F)(F)C(F)(F)F | – | inactive |
| CNS(=O)(=O)C(F)(F)C(F)(F)C(F)(F)C(F)(F)C(F)(F)C(F)(F)C(F)(F)C(F)(F)F | 17.9 µM (active) | inactive |
| FC(F)(F)C(F)(F)C(F)(F)CC1CO1 (stereo not given) | – | inactive |
| C=C(C)C(=O)OCC(F)(F)C(F)(F)C(F)(F)C(F)F | – | inactive |

| SMILES | AC50 | outcome |
| --- | --- | --- |
| O=C(O)C(F)(F)C(F)(F)C(F)(F)C(F)(F)C(F)(F)C(F)(F)C(F)F | – | inactive |
| O=C(F)C1(F)C(F)(F)C(F)(F)C(F)(F)C(F)(F)C1(F)F | – | inactive |
| CCN(CCO)S(=O)(=O)C(F)(F)C(F)(F)C(F)(F)C(F)(F)C(F)(F)C(F)(F)C(F)(F)C(F)(F)F | – | inactive |
| OCC(F)(F)C(F)(F)C(F)(F)C(F)(F)C(F)(F)C(F)(F)CO | 3.34 µM (active) and 5.58 µM (active) | – |
| OCCCCC(F)(F)C(F)(F)C(F)(F)C(F)(F)F | – | inactive |
| O=S(=O)(OCC(F)(F)F)C(F)(F)C(F)(F)C(F)(F)C(F)(F)F | – | inactive |
| OC(O)C(F)(F)C(F)(F)F | – | inactive |
| NC(=O)C(F)(F)C(F)(F)C(F)(F)F | – | inactive |
| OCC(F)(F)C(F)(F)C(F)(F)C(F)(F)C(F)(F)C(F)(F)C(F)(F)C(F)(F)CO | 21.5 µM (active) and 42.7 µM (active) | – |
| OCC(O)CC(F)(F)C(F)(F)C(F)(F)C(F)(F)C(F)(F)C(F)(F)C(F)(F)C(F)(F)F (stereo not given) | – | inactive |
| O=S(=O)(O)CCC(F)(F)C(F)(F)C(F)(F)C(F)(F)F | – | inactive |
| OCCCC(F)(F)C(F)(F)C(F)(F)C(F)(F)C(F)(F)C(F)(F)C(F)(F)C(F)(F)F | 40.8 µM (active) and 32.2 µM (active) | – |
| O=C(O)CCC(F)(F)C(F)(F)C(F)(F)F | – | inactive |
| C=CC(=O)OCC(F)(F)C(F)(F)C(F)(F)COC(=O)C=C | 38.3 µM (active) and 41.1 µM (active) | – |
| FC(F)(F)C(F)(F)C(F)(F)C(F)(F)C(F)(F)C(F)(F)CC[Si](Cl)(Cl)Cl | – | inactive |
| NCC(F)(F)C(F)(F)C(F)(F)C(F)(F)C(F)(F)C(F)(F)C(F)(F)C(F)(F)F | – | inactive |
| NC(=O)C(F)(F)C(F)(F)C(F)(F)C(F)(F)C(N)=O | – | inactive |
| O=C(O)C(F)(F)C(F)(F)C(F)(F)OC(F)(F)F | – | inactive |
